Here are results for six compounds from PubChem BioAssay (EPA / NIEHS).

Experiment [1] in a line: CEETOX_H295R_OHPROG: CeeTox H295R High-throughput Steroidogenesis Assay for OH-Progesterone (OHPROG) (AID 2283435).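 On AC50: human adrenal H295R cells primed 48 h with 10 µM forskolin.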 Particulars: actives raise or lower the signal. In outline: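 H295R adrenal cells prestimulated 48 h with 10 uM forskolin, then exposed 48 h to chemical (0.1% DMSO final). 17alpha-hydroxyprogesterone in medium quantified by HPLC-MS/MS; bidirectional fit versus DMSO, with MTT viability measured in the same wells.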

Experiment [2] is described as follows: CEETOX_H295R_PROG: CeeTox H295R High-throughput Steroidogenesis Assay for Progesterone (PROG) (AID 2283442).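 On AC50: human H295R adrenal cells primed with 10 µM forskolin before dosing.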 Particulars: actives raise or lower the signal. In outline: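 Adrenal H295R line, forskolin-stimulated (10 uM, 48 h) before dosing. 48 h exposure, 0.1% DMSO vehicle. Secreted progesterone by reverse-phase HPLC with ESI+ MS/MS quantification; DMSO-normalised bidirectional curve fit.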

Read-out in experiment [3]: Tumor necrosis factor receptor superfamily member 6 (Homo sapiens) (UniProt P25445)
The experiment is described as follows: LTEA_HepaRG_FAS: Life Technologies and Expression Analysis (LTEA) Assay for Fas cell surface death receptor (FAS) using HepaRG (AID 2283447). The note with it: mRNA level, 48 h; actives raise or lower the signal. In outline: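 FAS transcript level was measured by TaqMan qRT-PCR against three housekeeping genes after 48 h chemical exposure. Cells were HepaRG, 0.5% DMSO vehicle, with a top concentration of 100 uM and half-log dilutions over eight points, in duplicate.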

Read-out in experiment [4]: Fatty acid synthase (Homo sapiens) (UniProt P49327)
As to the kind of experiment: LTEA_HepaRG_FASN: Life Technologies and Expression Analysis (LTEA) Assay for Fatty Acid Synthase (FASN) using HepaRG (AID 2283448).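 On AC50: differentiated human HepaRG liver cells in serum-free induction medium.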 The note with it: mRNA level, 48 h; actives raise or lower the signal. In outline: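 Differentiated HepaRG cells in serum-free induction medium exposed 48 h in duplicate to eight half-log concentrations, top 100 uM, 0.5% DMSO. FASN mRNA by qRT-PCR normalised to ACTB, GAPDH, POLR2A; bidirectional fit versus DMSO.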

Read-out in experiment [5]: Cyclin D2 (CCND2), CCND2 (gene 894)
The experiment is described as follows: LTEA_HepaRG_CCND2: Life Technologies and Expression Analysis (LTEA) Assay for Cyclin D2 (CCND2) using HepaRG (AID 2283449). The note with it: mRNA level, 48 h; actives raise or lower the signal. In outline: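 Read-out is CCND2 mRNA level measured by qRT-PCR in human HepaRG liver cells and normalised to three housekeeping genes. Chemicals were applied for 48 h at up to 100 uM, with gain or loss fitted relative to 0.5% DMSO.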

Read-out in experiment [6]: Cyclin Dependent Kinase Inhibitor 1A (CDKN1A), CDKN1A (gene 1026)
As to the kind of experiment: LTEA_HepaRG_CDKN1A: Life Technologies and Expression Analysis (LTEA) Assay for Cyclin Dependent Kinase Inhibitor 1A (CDKN1A) using HepaRG (AID 2283450). Particulars: mRNA level, 48 h; actives raise or lower the signal. In outline: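 Cryopreserved HepaRG cells were plated and cultured 48 h, then switched to serum-free induction medium. Chemicals (eight half-log concentrations, top 100 uM, 0.5% DMSO) were applied for 48 h. Lysates underwent qRT-PCR for CDKN1A with housekeeping normalization.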

Read-out in experiment [7]: Cyclin D1 (CCND1), CCND1 (gene 595)
The experiment is described as follows: LTEA_HepaRG_CCND1: Life Technologies and Expression Analysis (LTEA) Assay for Cyclin D1 (CCND1) using HepaRG (AID 2283451).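 On AC50: differentiated human HepaRG liver cells in serum-free induction medium; TaqMan qRT-PCR transcript level normalised to ACTB GAPDH and POLR2A housekeeping genes.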 The note with it: mRNA level, 48 h; actives raise or lower the signal. In outline:
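Human liver HepaRG line; 48 h dosing, 8 conc. ≤100 uM, 0.5% DMSO; TaqMan qRT-PCR mRNA, 3 housekeeping genes; bidirectional curve fit vs DMSO.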

Read-out in experiment [8]: flavin-containing dimethylaniline monooxygenases 3 (FMO3), FMO3 (gene 2328)
As to the kind of experiment: LTEA_HepaRG_FMO3: Life Technologies and Expression Analysis (LTEA) Assay for flavin-containing dimethylaniline monooxygenases 3 (FMO3) using HepaRG (AID 2283453). The note with it: mRNA level, 48 h; actives raise or lower the signal. In outline: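 Differentiated HepaRG cells in serum-free induction medium, exposed 48 h in duplicate to 8 half-log concentrations up to 100 uM in 0.5% DMSO. FMO3 mRNA by qRT-PCR, normalized to ACTB, GAPDH, POLR2A; bidirectional fit vs DMSO.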

Read-out in experiment [9]: CFLAR gene, CFLAR (gene 8837)
The experiment is described as follows: LTEA_HepaRG_CFLAR: Life Technologies and Expression Analysis (LTEA) Assay for CFLAR gene using HepaRG (AID 2283455). Particulars: mRNA level, 48 h; actives raise or lower the signal. The essentials: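 HepaRG, 48 h exposure, 8-pt conc-response (100 uM top, half-log), 0.5% DMSO vehicle, duplicates. CFLAR expression by qRT-PCR; ACTB/GAPDH/POLR2A normalization; gain or loss fit vs DMSO baseline.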

Read-out in experiment [10]: Forkhead box O1 (FOXO1), FOXO1 (gene 2308)
The experiment is described as follows: LTEA_HepaRG_FOXO1: Life Technologies and Expression Analysis (LTEA) Assay for Forkhead box O1 (FOXO1) using HepaRG (AID 2283456). The note with it: mRNA level, 48 h; actives raise or lower the signal. In outline: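 Readout is FOXO1 transcript level by multiplexed qRT-PCR against three housekeeping genes, curve-fitted in both directions relative to 0.5% DMSO vehicle. Human HepaRG cultures received chemicals for 48 h, up to 100 uM in half-log steps.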

Read-out in experiment [11]: growth arrest and DNA damage 45 (GADD45A), GADD45A (gene 1647)
As to the kind of experiment: LTEA_HepaRG_GADD45A: Life Technologies and Expression Analysis (LTEA) Assay for growth arrest and DNA damage 45 (GADD45A) using HepaRG (AID 2283458). Particulars: mRNA level, 48 h; actives raise or lower the signal. In outline:
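Differentiated HepaRG cells exposed 48 h in serum-free induction medium to 8 concentrations, top 100 uM in half-log steps, 0.5% DMSO. GADD45A mRNA quantified by qRT-PCR, normalized to ACTB, GAPDH and POLR2A; bidirectional fit versus DMSO.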

A short description of experiment [12]: CEETOX_H295R_CORTIC: CeeTox H295R High-throughput Steroidogenesis Assay for Corticosterone (CORTIC) (AID 2283437).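 Further: corticosterone secreted into medium quantified by mass spectrometry.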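 On AC50: human H295R adrenal cells prestimulated with forskolin before chemical exposure.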 Particulars: actives raise or lower the signal. In outline:
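Corticosterone secreted into medium is measured by reverse-phase HPLC with tandem MS following liquid-liquid extraction. Cells are forskolin-stimulated (10 uM, 48 h) before 48 h test exposure; activity fitted in both directions against DMSO.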

Experiment [13] can be described thus: CEETOX_H295R_CORTISOL: CeeTox H295R High-throughput Steroidogenesis Assay for Cortisol (AID 2283438).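 Further: cortisol secreted into medium quantified by LC-MS/MS.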 Particulars: actives raise or lower the signal. The essentials: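 Forskolin-primed H295R cells (10 uM, 48 h) treated 48 h with test chemical in 0.1% DMSO. Cortisol in medium quantified by MTBE extraction and HPLC-MS/MS; bidirectional fit vs DMSO, MTT viability in same wells.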

Experiment [14] in a line: CEETOX_H295R_DOC: CeeTox H295R High-throughput Steroidogenesis Assay for DOC (AID 2283439). Particulars: actives raise or lower the signal. The essentials: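 H295R cells prestimulated 48 h with 10 uM forskolin, then exposed 48 h to test chemical (0.1% DMSO final). Medium 11-deoxycorticosterone measured by HPLC-MS/MS after MTBE extraction; bidirectional fit vs DMSO, viability checked by MTT in same wells.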

Read-out in experiment [15]: Cytochrome P450 (CYP1A1), CYP1A1 (gene 1543)
The experiment is described as follows: LTEA_HepaRG_CYP1A1: Life Technologies and Expression Analysis (LTEA) Assay for Cytochrome P450 (CYP1A1) using HepaRG (AID 2283454). Particulars: mRNA level, 48 h; actives raise or lower the signal. In outline: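 Induction of CYP1A1 mRNA in a human hepatic cell line was measured 48 h after dosing, with 1 mM phenobarbital as induction positive control and 0.5% DMSO vehicle as baseline for bidirectional curve fitting.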

Experiment [16] can be described thus: CEETOX_H295R_ANDR: CeeTox H295R High-throughput Steroidogenesis Assay for Androstenedione (ANDR) (AID 2283436). The note with it: actives raise or lower the signal. In outline: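 Read-out is androstenedione secreted into medium, measured by tandem mass spectrometry after liquid-liquid extraction. Cells were H295R, dosed for 48 h per modified OECD 456; activity fitted in both directions relative to DMSO.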

The nature of experiment [17]: CEETOX_H295R_TESTO: CeeTox H295R High-throughput Steroidogenesis Assay for Testosterone (TESTO) (AID 2283457).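 Further: cells exposed to chemicals for 48 h before medium collection.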 Particulars: actives raise or lower the signal. The essentials:
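Testosterone synthesis is assessed in human adrenocortical H295R cells after 48 h of chemical exposure, using HPLC-MS/MS of extracted medium. Activity is fitted in both directions against DMSO control.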

Experiment [18] can be described thus: CEETOX_H295R_ESTRADIOL: CeeTox H295R High-throughput Steroidogenesis Assay for Estradiol (AID 2283440).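 Further: estradiol secreted into medium quantified by LC-MS/MS after dansyl derivatisation.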 Particulars: actives raise or lower the signal. The essentials: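 Following OECD 456 with minor changes, H295R cells received 10 uM forskolin for 48 h and then test chemical for 48 h. Hormone output was read by HPLC-MS/MS, with cytotoxic concentrations diluted until MTT viability reached ≥70%.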

A short description of experiment [19]: CEETOX_H295R_ESTRONE: CeeTox H295R High-throughput Steroidogenesis Assay for Estrone (AID 2283441).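 Further: estrone secreted into medium measured by LC-MS/MS after dansyl derivatization.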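 On AC50: human adrenal H295R cells prestimulated with forskolin for two days.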 The note with it: actives raise or lower the signal. The essentials:
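H295R cells prestimulated 48 h with 10 uM forskolin, then exposed 48 h to chemicals in 0.1% DMSO final; estrone in medium extracted with MTBE, dansyl-derivatized, quantified by HPLC-MS/MS; bidirectional fitting versus DMSO, viability by MTT.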

Several values for one entry are separate records, joined by “and”; a condition that tells them apart may be missing. Equal values may be shown once. Activity calls are given as the source filed them. How the source made its calls: active means hit-call score of the fitted dose curve at least 0.9, where 1 is the maximum; inactive means score below 0.9.

Fatty acid synthase (Homo sapiens), sequence (P49327 whole entry, looked up): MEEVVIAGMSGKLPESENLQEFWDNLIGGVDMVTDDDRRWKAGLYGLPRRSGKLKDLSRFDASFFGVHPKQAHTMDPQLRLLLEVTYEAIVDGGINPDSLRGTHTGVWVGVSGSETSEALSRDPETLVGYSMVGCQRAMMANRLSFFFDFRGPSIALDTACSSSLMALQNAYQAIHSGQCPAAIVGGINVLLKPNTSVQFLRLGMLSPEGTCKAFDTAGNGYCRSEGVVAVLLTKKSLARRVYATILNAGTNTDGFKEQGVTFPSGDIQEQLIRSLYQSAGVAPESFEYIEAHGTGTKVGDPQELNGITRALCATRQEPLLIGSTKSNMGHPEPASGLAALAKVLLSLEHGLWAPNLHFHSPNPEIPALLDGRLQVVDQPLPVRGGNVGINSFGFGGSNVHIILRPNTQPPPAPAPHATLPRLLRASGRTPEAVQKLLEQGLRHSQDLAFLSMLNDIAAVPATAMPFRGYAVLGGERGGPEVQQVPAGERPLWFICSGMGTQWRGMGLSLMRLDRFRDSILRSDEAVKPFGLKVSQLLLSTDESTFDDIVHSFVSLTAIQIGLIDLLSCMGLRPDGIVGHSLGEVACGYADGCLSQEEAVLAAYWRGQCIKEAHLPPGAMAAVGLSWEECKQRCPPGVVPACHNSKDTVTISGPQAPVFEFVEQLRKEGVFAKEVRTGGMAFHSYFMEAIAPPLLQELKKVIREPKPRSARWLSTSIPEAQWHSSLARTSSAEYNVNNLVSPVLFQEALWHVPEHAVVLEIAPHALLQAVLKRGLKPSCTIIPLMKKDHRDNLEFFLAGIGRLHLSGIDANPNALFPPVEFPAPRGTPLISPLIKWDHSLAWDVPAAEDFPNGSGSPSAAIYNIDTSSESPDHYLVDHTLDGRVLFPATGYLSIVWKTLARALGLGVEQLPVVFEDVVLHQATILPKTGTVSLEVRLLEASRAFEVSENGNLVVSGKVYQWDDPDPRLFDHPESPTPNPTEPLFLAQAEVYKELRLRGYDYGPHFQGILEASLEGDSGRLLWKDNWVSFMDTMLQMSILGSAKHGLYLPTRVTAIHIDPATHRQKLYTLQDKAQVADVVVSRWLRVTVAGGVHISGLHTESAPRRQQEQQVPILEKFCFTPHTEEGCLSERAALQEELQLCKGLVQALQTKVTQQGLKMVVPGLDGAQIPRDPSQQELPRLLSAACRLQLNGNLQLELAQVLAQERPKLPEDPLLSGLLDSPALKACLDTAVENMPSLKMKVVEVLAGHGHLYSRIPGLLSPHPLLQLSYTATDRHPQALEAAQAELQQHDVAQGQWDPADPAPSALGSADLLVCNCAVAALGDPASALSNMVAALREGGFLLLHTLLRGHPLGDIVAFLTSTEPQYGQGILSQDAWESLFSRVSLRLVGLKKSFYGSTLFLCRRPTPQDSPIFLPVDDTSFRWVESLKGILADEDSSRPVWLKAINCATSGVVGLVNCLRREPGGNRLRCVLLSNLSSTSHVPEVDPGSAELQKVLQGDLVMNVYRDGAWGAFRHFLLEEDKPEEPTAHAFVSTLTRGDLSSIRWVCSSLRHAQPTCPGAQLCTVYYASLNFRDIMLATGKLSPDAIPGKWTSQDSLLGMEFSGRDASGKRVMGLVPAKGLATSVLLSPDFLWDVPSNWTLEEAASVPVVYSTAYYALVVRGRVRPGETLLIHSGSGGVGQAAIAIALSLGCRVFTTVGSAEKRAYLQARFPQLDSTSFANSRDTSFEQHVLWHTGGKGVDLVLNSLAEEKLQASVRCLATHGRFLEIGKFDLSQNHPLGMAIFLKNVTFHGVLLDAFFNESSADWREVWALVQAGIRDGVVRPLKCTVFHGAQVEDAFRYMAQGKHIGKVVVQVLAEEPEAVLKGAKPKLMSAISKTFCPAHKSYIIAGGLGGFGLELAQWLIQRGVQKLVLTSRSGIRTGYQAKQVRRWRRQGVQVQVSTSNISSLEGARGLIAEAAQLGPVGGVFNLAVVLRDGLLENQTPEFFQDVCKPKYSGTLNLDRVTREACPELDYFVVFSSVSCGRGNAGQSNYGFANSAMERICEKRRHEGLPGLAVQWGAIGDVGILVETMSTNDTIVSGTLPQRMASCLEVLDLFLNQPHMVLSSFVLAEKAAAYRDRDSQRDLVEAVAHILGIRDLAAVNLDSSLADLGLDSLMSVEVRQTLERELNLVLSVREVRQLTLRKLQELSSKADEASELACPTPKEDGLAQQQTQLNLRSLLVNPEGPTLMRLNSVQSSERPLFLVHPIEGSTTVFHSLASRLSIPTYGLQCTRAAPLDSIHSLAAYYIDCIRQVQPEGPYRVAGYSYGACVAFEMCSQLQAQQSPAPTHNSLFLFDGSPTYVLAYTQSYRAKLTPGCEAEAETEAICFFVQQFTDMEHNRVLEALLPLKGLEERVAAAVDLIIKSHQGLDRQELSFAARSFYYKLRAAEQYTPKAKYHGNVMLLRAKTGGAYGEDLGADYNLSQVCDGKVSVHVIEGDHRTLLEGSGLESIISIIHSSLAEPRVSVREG

`CC(C)(C)c1ccc(O)cc1`: the AC50 (as a rule, the concentration giving half of the maximal activity seen) in experiment [1] is 24.2 µM (active). The outcome in [2], in [3], in [4], in experiment [5], in experiment [6] and in experiment [7] was inactive. The compound was classed as inactive in [8], in experiment [9], in [10] and in experiment [11].
Regarding `Nc1ccc(Cl)cc1`, the AC50 was 25.5 µM (active) in experiment [1], 50 µM (active) in experiment [14], 16.5 µM (active) in experiment [2] and 28 µM (active) in [15]. Besides, the compound was called inactive in experiment [12], in [13], in [3], in experiment [4], in experiment [5] and in [6]. Also, the compound was classed as inactive in experiment [7], in [8], in experiment [9], in experiment [10] and in experiment [11].
For the compound `CC(=O)c1ccc(-c2ccccc2)cc1`, the AC50 was 25.8 µM (active) in [1]; 50 µM (active) in experiment [16]; 18.9 µM (active) in experiment [12]; 36.5 µM (active) in experiment [14]; 19.1 µM (active) in [17]. For the same compound, the compound was called inactive in [13] and in experiment [2].
As for `Cc1cccc(N)c1`, the result in experiment [1], in experiment [2], in [4], in experiment [5], in [6] and in experiment [7] was inactive. The result in experiment [8], in experiment [9], in [10] and in [11] was inactive. The AC50 in [15] is 50.2 µM (active).
Regarding `Cc1ccc(N)cc1N`, the outcome in experiment [12], in experiment [14], in [18], in experiment [19], in experiment [3] and in experiment [5] was inactive. Further, the compound was called inactive in [6], in [7], in experiment [8], in experiment [9], in experiment [10] and in experiment [11]. Moreover, the AC50 was 14.7 µM (active) in experiment [4] and 21.6 µM (active) in experiment [15].
In the case of `c1ccc2c(c1)Nc1ccccc1S2`, the AC50 is 20.4 µM (active) and 25 µM (active) and 18.1 µM (active) in experiment [1]; 9.58 µM (active) and 17.3 µM (active) and 12 µM (active) in experiment [19]; 2.23 µM (active) and 2.16 µM (active) and 12.2 µM (active) in [2]; 50 µM (active) in experiment [4]; 67.9 µM (active) in experiment [7]; 86.5 µM (active) in [15]. In addition, the call in experiment [18], in experiment [3], in experiment [6], in experiment [8], in [9] and in experiment [10] was inactive. In addition, the compound was called inactive in experiment [11].
